# Screens deposited in PubChem BioAssay by Broad Institute.
# Hits are enriched below; roughly 1.2% of the tested compounds scored in any of these assays.
# PglD inh: blocks C. jejuni PglD acetyltransferase activity. purified PglD enzyme, DTNB colorimetric CoA detection. inhibition, % at 12.5 µM. 360,000 tested, 0.098% active. AID 602405; in the data active = inhibition above about 16%, passing the limit was not always enough
# NSD2 inh: NSD2 (human) methyltransferase inhibition; O96028; NSD2 peptide methylation, AlphaScreen, 120 min; inhibition, % at 12.5 µM; 310,000 tested, 0.54% active; in the data active = inhibition above about 50%
# Target sequence (O96028 whole entry, looked up): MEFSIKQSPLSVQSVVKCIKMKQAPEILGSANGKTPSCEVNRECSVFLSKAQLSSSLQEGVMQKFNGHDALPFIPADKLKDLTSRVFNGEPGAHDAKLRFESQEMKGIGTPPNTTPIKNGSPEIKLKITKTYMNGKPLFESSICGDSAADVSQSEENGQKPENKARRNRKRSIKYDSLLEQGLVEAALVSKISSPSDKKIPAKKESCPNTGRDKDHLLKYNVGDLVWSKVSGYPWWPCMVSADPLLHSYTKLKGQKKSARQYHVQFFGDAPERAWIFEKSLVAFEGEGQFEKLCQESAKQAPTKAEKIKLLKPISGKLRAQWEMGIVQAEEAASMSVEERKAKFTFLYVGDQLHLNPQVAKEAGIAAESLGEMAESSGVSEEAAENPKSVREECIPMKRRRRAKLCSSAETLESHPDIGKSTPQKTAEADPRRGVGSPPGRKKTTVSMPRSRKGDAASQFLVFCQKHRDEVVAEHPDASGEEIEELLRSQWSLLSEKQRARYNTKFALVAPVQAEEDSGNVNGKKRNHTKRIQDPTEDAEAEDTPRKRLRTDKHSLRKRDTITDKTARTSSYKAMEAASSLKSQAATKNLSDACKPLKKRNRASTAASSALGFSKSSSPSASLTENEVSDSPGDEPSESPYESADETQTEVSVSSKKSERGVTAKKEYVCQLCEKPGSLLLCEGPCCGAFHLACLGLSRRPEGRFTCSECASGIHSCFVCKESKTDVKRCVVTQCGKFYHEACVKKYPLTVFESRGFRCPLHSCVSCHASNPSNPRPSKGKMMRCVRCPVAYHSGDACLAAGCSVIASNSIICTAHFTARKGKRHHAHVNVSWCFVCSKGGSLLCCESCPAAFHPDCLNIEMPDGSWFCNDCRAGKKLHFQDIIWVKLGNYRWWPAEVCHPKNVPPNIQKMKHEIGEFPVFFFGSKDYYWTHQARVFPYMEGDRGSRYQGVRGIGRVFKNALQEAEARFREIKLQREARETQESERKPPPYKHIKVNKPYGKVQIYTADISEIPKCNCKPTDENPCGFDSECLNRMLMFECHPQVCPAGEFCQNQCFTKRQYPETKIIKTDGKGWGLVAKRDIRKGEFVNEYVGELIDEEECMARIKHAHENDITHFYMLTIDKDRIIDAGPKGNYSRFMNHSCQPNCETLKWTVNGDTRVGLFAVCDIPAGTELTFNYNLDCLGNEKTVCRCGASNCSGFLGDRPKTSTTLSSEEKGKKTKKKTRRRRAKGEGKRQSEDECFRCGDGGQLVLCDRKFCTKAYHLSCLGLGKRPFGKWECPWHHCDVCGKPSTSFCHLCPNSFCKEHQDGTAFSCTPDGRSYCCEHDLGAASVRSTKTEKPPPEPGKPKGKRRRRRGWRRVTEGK
# C2C12 statin: suppression of simvastatin myotoxicity. C2C12 myotubes + simvastatin, ATP luminescence, 48 h; scaled: DMSO 0, geranylgeraniol control 100. rescue of ATP level, % at 7.49 µM. 330,000 tested, 0.78% active. AID 602340;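 active = mean ATP rescue above about 67%, or every replicate alone reaching that limit, limit read from the data, passing the limit was not always enough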;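 note: myotubes were challenged with 10 µM simvastatin during compound exposure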
# miR-122 sensor: inhibitors of miR-122 in Huh7 cells | Huh7 miR-122 Renilla luciferase sensor, 48 h; neutral wells = 0, positive control = 100 | activation (reporter increase), % at 12.5 µM | 340,000 tested, 0.3% active | AID 602342;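 active = mean replicate activation score at least 90 and every replicate individually at or above 90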;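 note: higher luciferase means less miR-122 activity so hits act as miR-122 inhibitors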
# Starred values were filed as active, the others as inactive; · = no result given; + = active, no number; [ ] = dose if it differs, or a comment.
SMILES,PglD inh,NSD2 inh,C2C12 statin,miR-122 sensor
O=C(Nc1ccc(Br)c(Cl)c1)c1ccco1,-4.4,39.6,11.8,143.9*
COc1ccc(S(=O)(=O)N2CCCCC2)cc1NC(=O)CSc1ncccn1,2.1,11.3,1.6,·
CCn1c2ccccc2c2cc(N)ccc21,2.5,-6.0,107.8*,2.6
O=C(c1ccccc1)N1CCCc2ccccc21,1.4,-0.9,·,22.4
CC(=O)Nc1cccc(-c2ccnc3c2CC(C)(C(=O)Nc2ccc(F)c(Cl)c2)O3)c1 (configuration not stated),6.9,3.8,10.8,-2.3
COc1ccc(NS(=O)(=O)c2cc(C)ccc2NC(=O)c2cc(C)oc2C)cc1,-1.2,-0.3,-101.2,404.0*
Cc1ccc(C(=O)Nc2ccc(C)c(S(=O)(=O)Nc3ccccc3Cl)c2)s1,-4.5,2.2,·,413.2*
CCOc1ccc(CC(=N)C2=C(O)CC(C)(C)CC2=O)cc1OCC,-1.7,-1.7,·,133.0*
C[C@H](CO)N1C[C@H](C)[C@@H](CN(C)C(=O)Nc2ccccc2)Oc2ncc(C#CC3CCCC3)cc2C1=O,-0.3,·,78.2*,-2.2[16.7 µM]
CC(C)NC(=O)Nc1ccc2c(c1)C(=O)N([C@@H](C)CO)C[C@@H](C)[C@H](CN(C)C(=O)CCCN(C)C)OCCCC[C@H](C)O2,·,·,·,2.2[16.7 µM]
O=C(Nc1ccc(Cl)cc1C(=O)Nc1ccncc1)c1ccco1,-5.1,-0.9,91.5*,-1.9
Nc1nc2c(s1)C(=O)CCC2,-1.5,-0.4,90.5*,-4.0
CCN1C(=O)c2ccc(C(=O)O)cc2C1=O,-3.0,-3.7,2.9,5.1
COc1cc(NCCCCCCN)c2ncccc2c1OC,·,·,11.1,-4.4
COCc1cc(C)nc(N2CCN(Cc3ccccc3)CC2)c1C#N,4.7,-1.0,105.7*,-2.3
COc1ccc(S(=O)(=O)Nc2ccc3c(c2)OCCO3)cc1Cl,·,2.0,113.9*,45.6
COc1cccc(CNC(=O)C2CCCN(S(=O)(=O)c3c(C)n[nH]c3C)C2)c1 (configuration not stated),-1.0,-3.1,74.7*,0.0
CCOc1ccc(Br)cc1S(=O)(=O)NCCN1CCCC1,3.6,-2.3,8.3,32.5
C[C@H](CO)N1C[C@H](C)[C@@H](CN(C)S(=O)(=O)c2cn(C)cn2)Oc2ccc(NC(=O)Nc3ccc(C(F)(F)F)cc3)cc2CC1=O,-1.5,·,29.3,6.6[16.7 µM]
O=C(C[C@H]1CC[C@@H](NC(=O)Cc2ccccn2)[C@H](CO)O1)NCCCN1CCOCC1,4.8,·,4.5,·
COc1ccc(-c2csc3ncnc(N4CCN(S(=O)(=O)c5cccc(Br)c5)CC4)c23)cc1,0.8,1.3,77.3*,1.1
COc1cccc(CC(NC(C)=O)C(=O)NC2CCN(c3nc(C)cc(C)c3C#N)CC2)c1 (configuration not stated),0.8,-3.5,117.8*,-1.9
CN1C[C@@H]2[C@H](c3ccccc31)[C@@H](CO)N2C(=O)C1CCCC1,6.4,·,15.7,10.0[16.7 µM]
CN(c1ccc(Cl)cc1)c1cc(=O)n(C)c2ccccc12,·,-4.4,129.4*,-13.2
Cc1cc2c(cc1C)/C(=C\C(N)=O)NC(C)(C)C2,-0.8,0.9,142.4*,3.3
SMILES,PglD inh,NSD2 inh,C2C12 statin,miR-122 sensor
CCOC(=O)N1CCN(C(=O)c2cc(-n3cnnc3)ccc2Cl)CC1,·,-0.2,94.9*,0.7
C[C@@H](NC(=O)C[C@H]1C=C[C@H](NC(=O)CN2CCOCC2)[C@@H](CO)O1)c1ccccc1,0.1,·,-0.5,·
CCCCCOC(=O)c1[nH]c2c(c1C)C(=O)CC(c1ccco1)C2 (configuration not stated),4.1,·,-32.8,121.0*
CC(=O)c1cc(C#N)c(Oc2ccccc2)nc1C,3.0,-3.9,104.8*,-5.8
CCc1ccc(NC(=O)C2CCCN(S(=O)(=O)c3cccs3)C2)cc1 (configuration not stated),1.7,-6.1,-34.0,-0.7
CC(C)(C)NC(=O)CN(Cc1cccs1)C(=O)CNS(=O)(=O)c1ccc(F)cc1,·,2.3,·,1.6
COc1ccc2oc(=O)c(-c3nnc(NCc4ccco4)s3)cc2c1,-1.8,·,103.5*,-3.2
Cc1cc(C)c(C#N)c(SCC(=O)N2CCN(Cc3ccccc3)CC2)n1,9.1,-2.1,140.4*,-1.3
OC(c1ccc(Cl)c(F)c1)c1ncc(-c2cccc(F)c2)[nH]1 (configuration not stated),9.7,2.6,7.1,123.7*
Cc1cccc(C)c1NC(=O)CNC(=O)Cc1c[nH]c2ccccc12,-1.6,0.3,-7.9,6.9
CCSc1nnc(NC(=O)c2ccc3ccccc3n2)s1,·,0.5,·,-1.0
CCOC(=O)N1CCN(C(=O)C2CC(c3ccccc3OC)=NO2)CC1 (configuration not stated),-0.5,-1.9,105.9*,-1.6
Cc1cc(C(=O)N2CCN(Cc3ccc4c(c3)OCO4)CC2)cs1,-5.5,1.6,91.6*,-0.5
C[C@@H](NC(=O)C[C@H]1CC[C@H]2[C@@H](COC[C@H](O)CN2C(=O)Nc2ccccc2)O1)c1ccccc1,-0.9,·,-2.6,-2.4[16.7 µM]
C[C@@H]1CN([C@H](C)CO)C(=O)Cc2cc(NC(=O)Nc3ccc(F)cc3)ccc2O[C@H]1CN(C)C(=O)Nc1ccccc1,-1.1,·,1.1,-3.3[16.7 µM]
COc1ccccc1CN1[C@@H](CO)[C@@H]2c3ccccc3N(C(=O)C3CCCCC3)C[C@@H]21,3.3,·,25.1,0.0[16.7 µM]
CCN(CC)c1ccc(C2C(C(=O)OCCOC)=C(C)NC3=C2C(=O)CC(C)(C)C3)cc1 (configuration not stated),2.0,7.4,7.1,95.1*
COc1ccc(C)cc1S(=O)(=O)NCCC1=CCCCC1,3.9,0.3,-36.2,93.4*
CC(=O)N(C)C[C@@H]1Oc2cc(C#Cc3ccccc3)ccc2S(=O)(=O)N([C@H](C)CO)C[C@@H]1C,-0.1,·,-3.9,8.4[16.7 µM]
Cc1ccc(NS(=O)(=O)c2cc(-c3cc(C)no3)ccc2C(C)C)nc1,1.6,8.0,6.6,99.1*
COC(=O)c1ccc(NC(=O)C2C3C=CC(O3)C2C(=O)O)cc1 (configuration not stated),-2.5,-0.4,90.5*,6.2
COc1ccc(NC(=O)Nc2ccc3c(c2)CC(=O)N([C@@H](C)CO)C[C@@H](C)[C@H](CN(C)S(=O)(=O)c2ccc(Cl)cc2)O3)cc1,·,·,-3.6,-5.3[16.7 µM]
CCCNC(=O)Nc1ccc2c(c1)OC[C@@H](C)N(Cc1ccccn1)C[C@@H](C)[C@H](OC)CN(C)C2=O,1.4,·,-0.9,·
CC1=C/C(=C\c2ccc(Br)o2)C(=O)O1,·,97.8*,·,·
Nc1ncnc2c1nc(N1CCCCC1)n2[C@@H]1O[C@H](CO)[C@@H](O)[C@H]1O,-6.8,·,100.8*,-3.5
SMILES,PglD inh,NSD2 inh,C2C12 statin,miR-122 sensor
O=c1c2ccccc2c2ccccc2c(=O)n1Cc1ccco1,-1.4,-2.2,13.3,1.4
CCCC(=O)Nc1ccc2c(c1)C(=O)N(C)C[C@@H](OC)[C@H](C)CN(C(=O)c1cnccn1)[C@@H](C)CO2,0.3,·,-6.5,-3.3[16.7 µM]
COc1cccc(C2NC(=S)NC(C)=C2C(=O)c2ccccc2)c1OC (configuration not stated),·,11.1,-36.0,147.1*
C/C(=N/NS(=O)(=O)c1ccc(F)cc1)c1ccc(NC(=O)c2ccc(C)o2)cc1,5.2,16.7,-7.2,132.1*
Cc1ccc(NC(=S)N2CCC(NC(=O)c3ccc(C)cc3)CC2)cc1,-1.3,·,-9.6,·
COC(=O)CCC(=O)Nc1nnc(C(F)(F)F)s1,10.5,3.0,7.2,-6.0
